# Data taken from PubChem BioAssay AID588742 (Southern Research Specialized Biocontainment Screening …, 2011).
# Among all 1,800 compounds or so, about 410 (23%) were called active. The list is a sample of the results. Results with a measured potency or affinity are listed apart. Values without a mark were called inactive. How the calls were made is not given here.
# Assay: Vero cell cytotoxicity, cytotoxicity control for flavivirus capping enzyme inhibitors (AID 588742)
# Details: Vero cells viability, cytotoxicity counter-screen; series mostly up to 40 µM; viability: at the top concentration
row,SMILES,viability
1,Cc1ccc(C2c3sc(=O)[nH]c3SC3C(=O)NC(=O)C32)cc1 (stereo unspecified),98.6%
2,COc1cccc(/C=C2\SC(=S)N(NS(=O)(=O)c3ccc(C)cc3)C2=O)c1OC,86.8%
3,CC1(C)CC(=O)C(C(c2ccc(Br)cc2)C2C(=O)CC(C)(C)CC2=O)C(=O)C1,96.5%
4,CC1=NN(Cc2ccccc2)C(=O)C1C(c1ccccc1)C(C#N)C#N (stereo unspecified),88.9%
5,CCOc1ccccc1NC(=O)CN1C(=O)COc2ccc(S(=O)(=O)N3CCOCC3)cc21,101%
6,Cc1cc(OCC(=O)NC2CCN(Cc3ccccc3)CC2)c2c(C)c(C)c(=O)oc2c1,101%
7,O=C1ON=C(c2cccc([N+](=O)[O-])c2)/C1=C/c1ccc(O)cc1,80.4%
8,O=C1/C(=C/c2ccc(C(=O)O)cc2)CCC/C1=C\c1ccc(C(=O)O)cc1,114%
9,O=C(O)c1cccc(N2C(=O)C=CC2=O)c1,107%
10,Cc1ccc([C@H]2C(C(=O)O)=CC[C@@H](c3ccc(Cl)c(Cl)c3)N2S(=O)(=O)c2ccc(C)cc2)cc1,84.2%
11,O=C(COc1ccccc1/C=C\c1[nH]c(=O)[nH]c(=O)c1[N+](=O)[O-])Nc1ccccc1,109%
12,CCOC(=O)CC1=NN(c2ccccc2)C(=O)/C1=C\c1ccc(OC)cc1OC,94.6%
13,CCOC(=O)c1c2c(c(=S)n(-c3ccccc3)c1N)CCC2,82.2%
14,O=S(=O)(Nc1nc(-c2sccc2Cl)cs1)c1cc(Cl)ccc1Cl,99.7%
15,Fc1cccc(Cl)c1CNc1ccc(N2CCCC2)cc1,84.4%
16,CCN1C(=NCc2ccccc2)N[C@@H](c2ccccc2)[C@H](C(=O)OC)[C@H]1C,97.6%
17,O=C(Cc1ccc(Br)cc1)Nc1ccc2[nH]ncc2c1,90.6%
18,CN(CCO)c1cc(Sc2nc3ccccc3s2)c2nonc2c1[N+](=O)[O-],98.6%
19,O=c1cc(-c2ccccc2)[nH]c2[nH]n(-c3ccccc3)c(=O)c12,97%
20,O=C(O)c1ccc(Cl)c(S(=O)(=O)Nc2ccccc2C(=O)Nc2ccc(Cl)cc2)c1,94.1%
21,Cc1ccc(C)c(S(=O)(=O)Nc2ccccc2C(=O)Nc2ccc(S(=O)(=O)Nc3ncccn3)cc2)c1,102%
22,CC(=C\c1ccccc1)/C=C1/SC(=S)N(C(C(=O)O)C(C)C)C1=O (stereo unspecified),99.2%
23,Oc1ccc(/C=N/N2CCCCC2)c(O)c1O,96%
24,Cc1cc(C(=O)N/N=C/c2ccc(O)c(O)c2O)c(C)n1-c1ccccc1,85%
25,Oc1cccc(/C=N/N=C/c2cccc(O)c2O)c1O,86.5%
26,CCN(CC)S(=O)(=O)c1cccc(C(=O)N/N=C/c2ccc(O)c(O)c2O)c1,99.8%

row,SMILES,viability
1,O=C1N=c2ccccc2=C1c1sc(=S)n(NC(=O)c2cccc(O)c2)c1O,99.3%
2,CC1=NN(c2ccc(C)cc2C)C(=O)C1C(c1ccccc1)C1C(=O)N(c2ccc(C)cc2C)N=C1C (stereo unspecified),92.2%
3,O=C(O)c1ccccc1-c1ccccc1C(=O)Nc1ccc2c(c1)oc(=O)c1ccccc12,108%
4,Cc1cc(C)c(C(=O)COc2cccnc2[N+](=O)[O-])cc1C,99%
5,COc1ccc(/C=N/NC(=O)c2nn(-c3ccccc3)c(=O)c3c(N)scc23)cc1,94%
6,Nc1scc2c(C(=O)N/N=C/c3ccc(Cl)cc3)nn(-c3ccccc3)c(=O)c12,94%
7,Cc1[nH]c(=O)c(C#N)c(C)c1CCC(=O)Nc1cc(S(C)(=O)=O)ccc1Cl,105%
8,N#Cc1c([N+](=O)[O-])cc([N+](=O)[O-])cc1S(=O)(=O)Cc1ccccc1,96.8%
9,CSc1nc(SCC(=O)O)c2sc3nc(-c4ccccc4)c4c(c3c2n1)CCC4,95.7%
10,CCCS(=O)(=O)c1nc(S(=O)(=O)c2ccc(C)cc2)c(N2CCC(O)CC2)s1,103%
11,O=C(O)c1cccc2c1C(=O)c1ccc(-c3ccc(F)cc3OCc3ccccc3)cc1S2(=O)=O,109%
12,Cc1nc(N2C(=O)C(=O)/C(=C(/O)c3ccccc3)C2c2ccco2)sc1C (stereo unspecified),85%
13,CCCOc1ccc(/C=C2/C(=O)ON=C2C)cc1OCC,105%
14,C=CCOc1ccc(/C=C2/C(=O)ON=C2C)cc1OCC,102%
15,CCc1cc(=O)oc2cc(OCC(=O)NCCCn3ccnc3)c(Cl)cc12,98.5%
16,CC1(C)CC(=O)C(=Cc2cn(CCC#N)nc2-c2ccc(F)cc2)C(=O)C1,105%
17,CCOc1cc(/C=C2\NC(=O)NC2=O)cc([N+](=O)[O-])c1O,112%
18,COc1ccc2c(c1)Cc1cc(NC(=O)c3ccccc3-c3ccccc3C(=O)O)ccc1-2,95.3%
19,O=C(NCCCl)NNC(=O)c1cc2ccccc2cc1O,94.7%
20,COc1ccc(NC(=O)Nc2c(O)ccc3ccccc23)cc1,94.1%
21,COc1ccccc1NC(=O)NNC(=O)c1cc2ccccc2cc1O,84.9%
22,O=C1c2ccccc2C(O)(c2ccccc2)N1c1ccc([N+](=O)[O-])cc1Cl (stereo unspecified),90.8%
23,CCC1(C)Cc2c(sc3[nH]c(=O)[nH]c(=O)c23)CS1 (stereo unspecified),104%
24,CC1(C)Cc2c(sc3nc4n(-c5ccccc5)c(=O)c(CCC(=O)O)nn4c(=O)c23)CO1,108%
25,CCOc1cc(/C=N/N=C2/NC(=O)C(CC(=O)O)S2)ccc1OCc1ccccc1Cl (stereo unspecified),100%
26,COc1ccccc1N1CCN(/N=C/c2cccc(OC)c2O)CC1,99.3%

row,SMILES,viability
1,CCOc1ccccc1CNc1ccc(O)cc1,96.2%
2,Oc1ccc(NCc2ccccc2OCc2ccccc2F)cc1,97.6%
3,CCOC(=O)c1c(/N=C/c2cccc([N+](=O)[O-])c2O)sc(C)c1C,105%
4,C=CCOC(=O)C1=C(C)N=c2s/c(=C3\C(=O)N(CC(=O)O)c4ccccc43)c(=O)n2C1c1ccc(OC)cc1 (stereo unspecified),105%
5,COc1ccc(/C=c2\sc3nc(=O)c(C)nn3c2=O)c(OC)c1,100%
6,COC(=O)C1=CN(c2cccc(C)c2)C=C(C(=O)OC)C1c1cc(OC)c(O)c([N+](=O)[O-])c1,96.7%
7,Cc1ccc(S(=O)(=O)Nn2c(C)ccc2C)cc1,97.7%
8,Cc1ccc(C(c2c(O)nc3n(c2=O)CCS3)c2c(O)nc3n(c2=O)CCS3)cc1,97.4%
9,NS(=O)(=O)c1ccc(N=Nc2c(O)c(C(=O)O)cc3ccccc23)cc1,117%
10,CC(=O)N1c2ccc(S(=O)(=O)N(C)CC(=O)NCc3ccc(C)cc3)cc2CC1C (stereo unspecified),89.4%
11,COc1cc(/C=C/c2[nH]c(=O)[nH]c(=O)c2[N+](=O)[O-])cc([N+](=O)[O-])c1O,92.2%
12,O=C(/C=C/Nc1ccc(S(=O)(=O)Nc2ncccn2)cc1)c1cccs1,106%
13,CCCOc1ccc(C(=O)N/N=C/c2ccc(-c3ccc(S(=O)(=O)Nc4ncccn4)cc3)o2)cc1,97.5%
14,O=C1NN(c2ccccc2)C(=O)/C1=C/c1ccc(-c2ccc(C(=O)O)cc2)o1,108%
15,Nc1nc2ncc(C(=O)c3cc(Cl)cc(Cl)c3O)cc2s1,95.3%
16,C=CCn1c(=O)c(CCC(=O)Nc2ccc(N3CCOCC3)cc2)nc2cc(C(F)(F)F)ccc21,90.6%
17,CC1(OC(=O)c2ccco2)C(=O)C=C2C=C(C3CC3)OC=C2C1=O (stereo unspecified),96.2%
18,C/C(=N/NC(=O)c1cc(O)c(O)c(O)c1)c1ccc([N+](=O)[O-])cc1,99.6%
19,O=C(NC1CCCCC1)c1cc2ccccc2cc1O,94.5%
20,O=C(CCC1CCCC1)NNC(=O)c1cc2ccccc2cc1O,87.1%
21,Cc1cc(C)c2nc(N3C(=O)C(O)=C(C(=O)c4ccco4)C3c3ccc(O)cc3)sc2c1 (stereo unspecified),96.7%
22,O=C(CNS(=O)(=O)c1ccc2ccccc2c1)OCC(=O)c1ccc(Br)s1,93.8%
23,O=C(c1ccccc1)c1ccc(OCC(O)CN2CCN(S(=O)(=O)N3CCCCC3)CC2)cc1 (stereo unspecified),87.1%
24,CC(C)c1ccc(Nc2ccc(C(=O)O)cc2[N+](=O)[O-])cc1,101%
25,CCc1nnc(N/N=C/c2ccc(N3CCC(C)CC3)c([N+](=O)[O-])c2)n1N,89.8%
26,COc1ccc(C2CC(c3ccccc3)=NN2c2ccc(Cl)c(C(=O)O)c2)cc1 (stereo unspecified),91.2%

row,SMILES,viability
1,O=C(CCN1C(=O)/C(=C\C=C\c2ccccc2)SC1=S)Nc1ccccc1C(=O)O,95.4%
2,O=C1CCC/C(=N/Nc2ccc(Cl)cc2)C1,89.1%
3,COc1cc(C2C(C#N)=C(N)OC3=C2C(=O)CC(C)(C)C3)c([N+](=O)[O-])cc1OC (stereo unspecified),108%
4,Cc1[nH]c2ccccc2c1C1=CC(=O)C=CC1=O,89.9%
5,COc1ccc2c([N+](=O)[O-])c(Cl)[nH]c2c1,104%
6,CC(=O)N1CCN(c2ccc(NCc3ccc(Br)o3)cc2)CC1,106%
7,Cc1nc2nc(-c3cccs3)cn2nc1C,95.6%
8,CCCCCCCC1=NN(c2ccc(S(=O)(=O)O)cc2)C(=O)C1N=O (stereo unspecified),100%
9,COC(=O)c1ccc(N2NC(=O)/C(=C/c3ccc(OC)c(OC)c3)C2=O)cc1,98.2%
10,O=C1NN(c2ccccc2)C(=O)/C1=C\c1cccc(OC(=O)c2cccs2)c1,103%
11,Cc1nc2ccccc2c(=O)n1/N=C/c1ccc(O)c(O)c1O,99.3%
12,COCCNC(=O)Nc1ccc2nc(-c3ccco3)c(-c3ccco3)nc2c1,102%
13,Cc1cccc(N/N=C/c2ccc(O)c(O)c2O)c1,103%
14,Oc1ccc(/C=N/N2CCOCC2)c(O)c1O,102%
15,CN=c1scc(C)n1/N=C/c1ccc(O)c(O)c1O,95.4%
16,C#CCOc1ccc(/C=C2/C(=O)ON=C2C)cc1Cl,98.1%
17,O=C1CCNc2cc3ccccc3cc21,83.9%
18,COc1ccc(C2C(C#N)=C(N)Oc3c2c(C)nn3-c2ccccc2)cc1Cn1nc(C)c([N+](=O)[O-])c1C (stereo unspecified),94.7%
19,O=c1[nH]n2c(=O)c3c([nH]c2c1N=Nc1cccc(C(F)(F)F)c1)CCCC3,101% [at 20 µM]
20,O=c1oc2ccccc2c(O)c1/C=C1\C=Nc2ccccc21,91.5%
21,CCOc1ccc(N2C(=O)C(Cl)=C(N3CCOCC3)C2=O)cc1,98.1%
22,COC(=O)c1c(C)c2c(C)cc3ccccn3c-2c1C(=O)OC,101%
23,Cc1c(CCC(=O)O)c(=O)oc2c(C)c(OCc3cc4c(cc3Cl)OCO4)ccc12,94.4%
